High-throughput results as filed in PubChem.
HTR5A inv ag – counter-screen for OPRM1-OPRD1 inverse agonists: human HTR5A inverse agonism; HTR5A cell line, luminescence; actives 0.083% (n = 340,000); inhibition, % at 9.3 µM; P47898; in the data active = inhibition mostly above about 23%, no sharp cut-off; inactive = mostly below about 18%;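 also: 0% = cells with DMSO and 100% = no-cell wells with DMSO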
Target sequence (P47898 whole entry, looked up): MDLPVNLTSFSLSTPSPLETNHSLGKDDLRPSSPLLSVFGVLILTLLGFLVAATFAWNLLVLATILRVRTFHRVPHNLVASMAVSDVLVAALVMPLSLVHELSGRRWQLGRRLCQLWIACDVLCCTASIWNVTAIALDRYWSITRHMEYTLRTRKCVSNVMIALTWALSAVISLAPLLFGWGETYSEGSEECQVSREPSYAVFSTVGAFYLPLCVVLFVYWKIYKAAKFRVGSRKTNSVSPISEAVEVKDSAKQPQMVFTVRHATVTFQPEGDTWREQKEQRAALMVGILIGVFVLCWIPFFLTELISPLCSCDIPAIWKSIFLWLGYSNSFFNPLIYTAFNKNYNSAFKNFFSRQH
OPRM1-OPRD1 inv – mu-delta opioid heterodimer inverse agonism; P35372+P41143; cell-based MOR-DOR heterodimer luminescence; inhibition, % at 9.3 µM; actives 0.21% (n = 340,000); AID 504357; in the data active = inhibition above about 22%, passing the limit was not always enough;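 also: 0% = cells with DMSO and 100% = wells without cells with DMSO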
HTR5A ag ctr – HTR5A agonism, opioid heterodimer counter-screen; activation, % at 9.3 µM; actives 0.61% (n = 340,000); HTR5A agonist assay, luminescence, cell-based; AID 504692; in the data active = activation mostly above about 9.5%, no sharp cut-off; inactive = mostly below about 7.6%;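 also: 0% = cells with vehicle only and 100% = reference agonist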
MOR-DOR ag – OPRM1-OPRD1 heterodimerization agonism; P35372+P41143; activation, % at 9.3 µM; actives 0.3% (n = 340,000); cells, luminescence; in the data active = activation above about 18%;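 also: 0% = vehicle-treated cells and 100% = reference agonist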
Starred values were filed as active, the others as inactive. This is a sample that favours compounds with a hit; in the whole collection about 1.1% have one here.

SMILES	HTR5A inv ag	OPRM1-OPRD1 inv	HTR5A ag ctr	MOR-DOR ag
O=C(COc1ccc2ccc(=O)oc2c1)NCCCN1CCCC1=O	-8	3	13*	-1
O=[N+]([O-])c1c(Nc2ccccc2O)cc(Cl)c2nonc12	8	29*	-12	-6
COC(=O)c1ccccc1OCCOCCOc1cccc2cccnc12	-42	9	11*	-2
COc1cccc(C=NNC(=O)c2ccncc2)c1O	-30	3	8.5*	0
Cc1nc(NS(=O)(=O)c2ccc(Cl)s2)c2c3c(sc2n1)CCCC3	2	5	-2	-1
N#CCCNS(=O)(=O)c1ccc(C(=O)OCC2CCCCC2)cc1	1	-60	12*	7
CC(C)(C)c1nn(-c2ccccc2)c2[nH]c(=O)c(CNCc3ccc4c(c3)OCO4)cc12	-28	-36	12*	6
CN(CC(=O)Nc1cc(S(=O)(=O)N2CCCC2)ccc1Cl)Cc1nc2ccccc2c(=O)[nH]1	7	11	-7	-3
COc1cccc(CNC(=O)C(=O)NCC2CCCO2)c1 (configuration not stated)	-30	-11	14*	2
COc1ccccc1NS(=O)(=O)c1ccc(C(=O)NCCCN2CCOCC2)cc1	-22	1	8	0
Cc1occc1C(=O)N/N=C/c1ccc(OCc2ccccc2)cc1	-5	-29	3	6
CC(=O)c1ccc(N2CCN(S(=O)(=O)c3cc4c(cc3C)NC(=O)CO4)CC2)cc1	-13	11	-1	-2
O=C(Nc1ccc(F)cc1)Nc1nnc(-c2ccco2)s1	-31	-38	3	7
COc1ccc(CNC(=O)C(c2ccncc2)N(C(=O)Cc2cccs2)c2ccccc2)cc1 (configuration not stated)	-21	5	0	-1
C/C(=N\NC(=O)c1cc(C)nc2ccccc12)c1ccccn1	2	26	-1	-7
Cc1ccc(NC(=O)CSc2nnc(Cc3ccccc3)c(=O)[nH]2)c(C)c1	9	3	1	0
C=CCn1c(SCC(=O)Nc2ccc(-c3nc4ccc(C)cc4s3)cc2)nnc1-c1ccccc1	16	-105	6	20*
C[C@@H](C(=O)OCC(=O)c1ccccc1)N1C(=O)C2CCCCC2C1=O (some centres not stated)	20	15	-8	-4
CCOC(=O)C1=C(O)/C(=C/c2ccc(-c3ccccc3C(=O)O)o2)SC1=Nc1ccc(C)cc1	-14	5	13*	-1
Cc1ccc(S(=O)(=O)N2CCN(C(=O)c3cc(S(=O)(=O)N4CCOCC4)ccc3Cl)CC2)c(C)c1	-18	7	13*	-2
CCC1Nc2ncnc(N3CCN(c4ccccc4)CC3)c2N(Cc2ccc(Br)cc2)C1=O (configuration not stated)	79*	79*	-29	-13
COc1cccc(N2CCN(Cc3nc(N)nc(Nc4ccccc4OC)n3)CC2)c1	1	14	14*	-2
O=C(Nc1ccncc1)Nc1cccc(C(F)(F)F)c1	-53	-12	10*	4
O=C(c1ccc(OC2CCN(Cc3ccc(F)cc3)CC2)cc1)N1CCCC1	-38	2	10*	0
CC(=O)c1cccc(NS(=O)(=O)c2ccc(NC(=O)N3CCCCC3)cc2)c1	-5	4	11*	-1
SMILES	HTR5A inv ag	OPRM1-OPRD1 inv	HTR5A ag ctr	MOR-DOR ag
CC(=O)n1cc(N(C(=O)CCl)c2ccc([N+](=O)[O-])cc2)c2ccccc21	-4	-101	27*	20*
COc1ccc(NC(=O)c2cccc(N3C(=O)C4C5C=CC(C6CC56)C4C3=O)c2)cc1 (configuration not stated)	-28	-2	1	0
Cc1ccc2c(c1C)OC(=O)CC2c1ccccc1 (configuration not stated)	-22	4	6	-1
CCC(CC)C(=O)c1c[nH]c(C(=O)NCc2ccccn2)c1	-23	-5	9.1*	1
CN(c1ccc(F)cc1)S(=O)(=O)c1ccc(Cl)c(C(=O)NCC2(N3CCOCC3)CCCCC2)c1	1	-4	7	1
C/C(CC(=O)Nc1ccc(C)c(Cl)c1)=N\NC(=O)Cc1ccccc1	-32	-7	12*	1
CCN1CCN(C(=O)/C=C/c2ccc(C(C)C)cc2)CC1	4	8	1	-2
CCOC(=O)/C(=C\c1ccccc1)C(=O)CCN1CCOCC1	-16	16	4	-4
O=C(c1ccc2c(c1)OCO2)C1CCCN(Cc2ccccc2OC(F)F)C1 (configuration not stated)	-3	-45	13*	8
